In PubChem BioAssay AID504386 (National Center for Advancing Translational Sciences (NCATS), 2011):
Inconclusive results are not listed. Unmarked numbers belong to inactive results. Activity calls are given as the source filed them. Calls follow the shape of the dose curve; as a rule, active = well fitted curve in the direction sought with a large enough effect; inconclusive = small, poorly fitted or top-dose-only effect, or another doubt; inactive = no such curve, though single readings can be large or run the other way.

target: Runt-related transcription factor 1 (Homo sapiens) + Core-binding factor subunit beta (Homo sapiens) (UniProt Q01196+Q13951); assay: qHTS Assay for Compounds Blocking the Interaction Between CBF-beta and RUNX1 for the Treatment of Acute Myeloid Leukemia: SAR for Probe; settings: AlphaScreen CBFb-His/RUNX1-biotin binding, biochemical; series mostly up to 136 µM; activity change, negative = inhibition: at the top concentration
Excerpt: NIH Chemical Genomics Center [NCGC] NIH Molecular Libraries Probe Production centers Network [MLPCN] MLPCN Grant: X01MH083259-01 Assay Submitter (PI): Paul Liu NCGC Assay Overview: Core Binding Factor (CBF) abnormalities are associated with 20-25% of all acute myeloid leukemias (AML), of which 5-10% are further sub classified as acute myelomonocytic leukemia with eosinophilia, also known as M4Eo in the FAB classification scheme. This subtype of leukemia is usually associated with chromosome 16 inversion (p13:q22). Chromosome 16 inversion results in formation of the fusion oncogene CBFB-MYH11, which encodes the fusion protein CBF-beta-SMMHC. […] It has been hypothesized that the interference of CBF-beta and RUNX1 binding could have therapeutic implications for patients with CBF mediated leukemias. We developed a CBF-beta and RUNX1 binding assay in AlphaScreenTM format and optimized it for high throughput screening to search for inhibitors. The goal of this project is to screen MLPCN's compound collection (MLSMR) for identifying the inhibitors of the interaction between CBF-beta and RUNX1 proteins as research probes. If these probes work well in the animal models, the ultimate goal of this project is to development a new drug treatment for this disease. This assay can not be used to assess how apparent inhibitors interfere with protein binding, and whether inhibitors specifically bind to either protein. Disruption of this protein-protein interaction, through any mechanism, is the intended target activity. The present data set was run to confirm the activity of analogs to the probe in the primary screening assay.
NCGC Assay Protocol Summary: Step, Parameter, Description (1) Reagent, 3 uL CBFb-His/RUNX1-biotin mix incubated together for 20 minutes at room temperature (30 nM each) (2) Compound or control, 23 nL compound stock solution (3) Incubation, 15 minutes at Room temperature (4) Reagent, 1 uL 50 ng each of beads (Nickel beads and streptavidin beads) (5) Incubation, 90 minutes at Room temperature (6) Detection, […], Envision reader in AlphaScreenTM mode Keywords: MLSMR, MLPCN, NIH Roadmap, qHTS, NCGC, Core binding factor, CBF, CBF-beta, Acute myeloid leukemia

Sequence of Runt-related transcription factor 1 (Homo sapiens) + Core-binding factor subunit beta (Homo sapiens) (Q01196 whole entry, looked up): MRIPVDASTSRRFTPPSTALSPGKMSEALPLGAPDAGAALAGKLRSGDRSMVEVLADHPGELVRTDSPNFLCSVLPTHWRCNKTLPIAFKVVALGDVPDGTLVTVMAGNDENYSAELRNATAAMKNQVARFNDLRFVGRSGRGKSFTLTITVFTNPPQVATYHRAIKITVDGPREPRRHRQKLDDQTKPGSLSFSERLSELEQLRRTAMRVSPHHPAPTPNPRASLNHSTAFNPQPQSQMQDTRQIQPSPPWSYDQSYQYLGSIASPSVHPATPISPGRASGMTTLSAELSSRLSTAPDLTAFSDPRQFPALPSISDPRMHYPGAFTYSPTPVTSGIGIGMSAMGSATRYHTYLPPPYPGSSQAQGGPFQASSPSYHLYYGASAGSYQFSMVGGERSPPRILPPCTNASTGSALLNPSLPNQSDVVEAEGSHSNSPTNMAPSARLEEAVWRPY
Sequence of Runt-related transcription factor 1 (Homo sapiens) + Core-binding factor subunit beta (Homo sapiens) (Q13951 whole entry, looked up): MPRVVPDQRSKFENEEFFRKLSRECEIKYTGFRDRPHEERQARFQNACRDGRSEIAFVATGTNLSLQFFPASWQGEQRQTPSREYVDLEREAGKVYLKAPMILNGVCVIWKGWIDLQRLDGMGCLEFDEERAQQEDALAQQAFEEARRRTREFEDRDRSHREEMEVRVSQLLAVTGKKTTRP

SMILES	activity change, negative = inhibition	Potency
NCCCC[C@H](N)C(=O)Nc1ccc(Cl)cc1C(=O)c1ccc[nH]1	4.61%	
CCC(=O)Nc1ccc(Cl)cc1C(=O)c1ccc[nH]1	-7.27%	
C[C@H](N)C(=O)Nc1ccc(Cl)cc1C(=O)c1ccc[nH]1	-16.8%	
NCC(=O)Nc1ccc(Cl)cc1C(=O)c1ccc[nH]1		29.6 µM (active)
NCCC(=O)Nc1ccc(Cl)cc1C(=O)c1ccc[nH]1	-19.4%	
CC(C)[C@H](N)C(=O)Nc1ccc(Cl)cc1C(=O)c1ccc[nH]1	-13.5%	
